Assay outcomes deposited in PubChem BioAssay by National Center for Advancing Translational Sciences (NCATS).
DT40 TDP1 CPT = DT40-hTDP1 cell growth loss with CPT; chicken DT40 Tdp1-/-;hTDP1 cells + 20 nM CPT, ATP luminescence, 48 h; hit rate 12% among 420,000; Potency, µM (top dose mostly 46.2 µM), for inactives: at the top dose activity change, negative = growth inhibition, usual class: inhibitors; note: % is set by controls: 0 for no effect and ±100 for the full control effect; nearly all actives have a fitted effect of over 55% in size
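Chicken DT40 Tdp1-/- cells complemented with human TDP1, 400 cells/well, exposed to compounds plus 20 nM camptothecin for at least 48 h at 37 C; viability read as ATP content by CellTiter-Glo luminescence.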
HT1080-NT tox = kills 2HG-producing HT-1080-NT fibrosarcoma cells; HT-1080-NT fibrosarcoma viability, CellTiter-Glo ATP luminescence, 48 h; Potency, µM (highest dose often 46.1 µM), for the others: at the top dose activity, negative = less viability, hits mostly cytotoxic; hit rate 1.6% among 360,000; AID 686970;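 note: NT is the 2HG producing partner of a matched IDH1 knockdown line; 0% = DMSO-treated cells and -100% = media-only wells without cells; nearly all actives have a fitted effect of over 55% in size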
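Fibrosarcoma NT cells, 750 per well in 5% FBS RPMI, were exposed to compound for 48 hours. Viability: CellTiter-Glo luminescence.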
HT1080 IDH1KD tx = kills HT-1080 cells with IDH1 knockdown; Potency, µM (highest dose often 46.1 µM), inactives show top-dose activity, negative = toxicity, usual class: cytotoxic; HT-1080 IDH1 knockdown viability, ATP luminescence, 48 h; hit rate 2% among 360,000;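 note: 0% = DMSO wells and -100% = cell-free medium wells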
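% activity derives from luminescence (CellTiter-Glo), normalised to DMSO and no-cell wells. HT-1080-IDH1KD cells, 750/well, had 48 h compound exposure at 37 °C.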
TDP1 cell noCPT = qHTS for Inhibitors of human tyrosyl-DNA phosphodiesterase 1 (TDP1): qHTS in cells in absence of CPT; DT40 Tdp1-/- hTDP1 cells, no CPT, ATP luminescence, 48 h; Potency, µM (doses to about 46.2 µM), for inactives: top-dose activity change, negative = growth inhibition, actives largely listed as inhibitors; AID 686978, 2013; hit rate 15% among 420,000; note: % is set by controls: 0 for no effect and ±100 for the full control effect; nearly all actives have a fitted effect of over 55% in size
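Growth of hTDP1-complemented DT40 Tdp1-knockout cells is measured by ATP luminescence after at least 48 hr compound exposure at 37 °C, with DMSO substituting for the 20 nM CPT used in the parallel screen.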
TGFb SMAD3 inh = inhibitors of TGF-b signaling | HepG2 CAGA-GFP TGF-b/SMAD3 reporter, GFP fluorescence, 18 h; TGF-beta stimulated, 500 pg/mL final | Potency, µM (series often up to 46.1 µM), without a hit: at the highest dose activity, negative = inhibition, hits mostly inhibitors | hit rate 1.2% among 410,000; note: % is set by controls: 0 for no effect and ±100 for the full control effect; nearly all actives have a fitted effect of over 65% in size
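HEPG2 CAGA-GFP reporter cells (1000/well, DMEM with 1% FBS) received compounds, then recombinant TGF-beta at 500 pg/mL final for 18 hours at 37 degrees C. Per-cell GFP summed per well was normalised to unstimulated and stimulated DMSO controls before curve fitting.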
HepG2 viability = HepG2 cytotoxicity, counter-screen for TGF-b inhibitors; HepG2 CAGA-GFP viability, ATP luminescence, 18 h; Potency, µM (highest dose often 46.1 µM), inactives show top-dose activity change, negative = cytotoxicity, usual class: cytotoxic; hit rate 0.76% among 410,000
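CellTiter-Glo luminescence gave cytotoxicity after 18 hours at 37 degrees C. The cells were HepG2 CAGA-GFP in 1% FBS DMEM, stimulated with 500 pg/mL TGF-beta after compound addition. %Activity was normalised to no-cell wells (complete cell-killing) and DMSO (no toxicity), and curves were fitted and classified.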
An asterisk follows results filed as active; u = inconclusive; x = no result given; [ ] = remark or other dose. Shown are actives, neighbours in structure and some others; about 17% of the full set was active somewhere. Calls come from the whole dose curve; as a rule, active = well fitted curve in the direction sought with a large enough effect; inconclusive = small, poorly fitted or top-dose-only effect, or another doubt; inactive = no such curve, though single readings can be large; an effect the other way counts as inactive or inconclusive. Potency is the fitted concentration of half-maximal effect.

SMILES	DT40 TDP1 CPT	HT1080-NT tox	HT1080 IDH1KD tx	TDP1 cell noCPT	TGFb SMAD3 inh	HepG2 viability
CC(C)(CC(=O)OCC(=O)Nc1ccccc1F)CC1=NS(=O)(=O)c2ccccc2N1	23µM*	1%	-4%	13µM*	u	-10%
CCNc1c(NC(=O)c2ccccc2OCC)c(=O)oc2ccccc12	u	x	x	u	22%	-4%
COC(=O)[C@@]1(Cc2ccc(F)cc2)[C@H]2c3cc(C(=O)N4CCCC4)n(Cc4ccc(Cl)c(C(F)(F)F)c4)c3C[C@H]2CN1C(=O)c1ccccc1	21µM*	u	u	21µM*	x	x
COc1ccc(OC)c2[nH]c(=O)c(CCNC(C)=O)cc12	-4%	4%	6%	-3%	4%	1%
Cc1cn([C@H]2C[C@H](O)[C@@H](CNC(=O)[C@@H]3CCCN3Cc3ccccc3)O2)c(=O)[nH]c1=O	4%	9%	5%	3%	6%	2%
O=C(NCc1ccccc1)c1ccc(-c2ccc(F)cc2)o1	-9%	-2%	-14%	-14%	-2%	-18%
Cc1cc(OCC(=O)OCC(=O)NCCN2C(=O)CSC2=O)ccc1Cl	4%	2%	5%	0%	-15%	-4%
COc1ccc(S(=O)(=O)NCc2cccnc2)cc1OC	12%	2%	10%	-2%	3%	-1%
Cc1cc(OCC(=O)Nc2ccc(Br)cc2)cc2c1C(=O)CC(C)(C)O2	29µM*	-16%	-3%	23µM*	u	-7%
CCc1ccccc1NC(=O)Cn1nnc(-c2nc(-c3ccncc3)no2)c1N	-5%	x	x	2%	x	-2%
COc1ccc(-n2cnc3c(N)nc(N)nc32)cc1	-8%	3%	8%	-19%	-5%	-17%
O=c1ccn2c(n1)SC(c1ccccc1)C2 (stereo unspecified)	-2%	1%	2%	10%	11%	1%
CN(CCO)C(=O)c1c(NC(=O)c2ccccc2)sc2c1CCCC2	-6%	9%	6%	-7%	-1%	-1%
CCOC(=O)c1oc2nc(CC(C)C)c3c(c2c1N)CCCC3	23µM*	-21%	-11%	23µM*	u	-1%
CC(NC(=O)C1=CC=CN2CCS(=O)(=O)N=C12)c1ccc(Cl)c(Cl)c1 (stereo unspecified)	-2%	-23%	-27%	-14%	12%	11%
Cc1ccc(NS(=O)(=O)c2ccc(C(=O)N3CCN(c4ccccn4)CC3)cc2)cc1	13µM*	-6%	-3%	12µM*	7%	7%
Cc1cccc(-c2cc(C(=O)N3CCCc4ccccc43)c3ccccc3n2)c1	23µM*	-1%	-6%	u	-14%	-6%
O=C(Oc1ccc(OC(=O)N2CCCCC2)cc1)c1ccccc1	u	-20%	-4%[9.24 µM]	0.046µM*	2%	0%
CCN1CCN(c2cc(C)c3cc(NC(=S)N4CCN(c5ccccc5)CC4)ccc3n2)CC1	7.3µM*	-6%	-4%	10µM*	u	-22%
CCCCCCCCCCCCCCCCCCN(CCCCCCCCCCCCCCCCCC)c1ccccc1	3%	x	x	4%	-11%	-16%
Cc1cc(O)cc(O)c1C=NCc1ccco1	2%	u	u	-13%	20µM*	-69%
CCCCCCCNC(=O)C1(CC2CC(c3ccccc3)=NO2)CCNCC1 (stereo unspecified)	u	u	-9%	16µM*	u	-93%
Cc1cc(C)c2c(N=NN3CCOCC3)[nH]nc2n1	-3%	19%	18%	-15%	8%	19%
O=C1N/C(=N\N=C\c2cccs2)SC1Cc1cccc(Cl)c1 (stereo unspecified)	12µM*	u	u	10µM*	u	-15%
COc1ccc(S(=O)(=O)n2c(CCN3CCOCC3)nc3ccccc32)cc1	-28%	-9%	-18%	21µM*	-24%	-17%
SMILES	DT40 TDP1 CPT	HT1080-NT tox	HT1080 IDH1KD tx	TDP1 cell noCPT	TGFb SMAD3 inh	HepG2 viability
CC(=O)Nc1ccc(/C=C/c2ccncc2)cc1	u	x	x	u	9%	0%
COc1ccc(C(=O)C(C)[n+]2ccc(C)c3ccccc32)cc1[N+](=O)[O-] (stereo unspecified)	18µM*	-9%	-10%	7.3µM*	3%	-9%
Cc1ccc(CN(Cc2ccco2)C(=S)NCC(=O)O)cc1	0%	0%	0%	-6%	1%	-1%
Cc1cc(C(=O)COC(=O)c2ccc(CO)cc2)c(C)n1CC1COc2ccccc2O1 (stereo unspecified)	23µM*	-14%	-29%	u	-6%	-3%
Cc1cc(-c2cc(C)c(N)cc2C)c(C)cc1N	u	u	u	u	-4%	5%
CC1CN(C(=O)Nc2ccc(F)cc2F)CC(C)O1 (stereo unspecified)	1%	15%	21%	18%	3%	8%
c1ccc(Cn2nnnc2CN2CCN(Cc3ccc4c(c3)OCO4)CC2)cc1	21µM*	-1%	0%	u	13%	1%
C=Cc1ccc(Cn2c(C)c(C(=O)NCc3ccccc3C(F)(F)F)sc2=O)cc1	u	-9%	-19%	u	-4%	-1%
C=CCOc1ccc(/C=N/NC(=O)c2cc3c(OC)cc(OC)cc3[nH]2)cc1	u	u	u	26µM*	-30%	-18%
CCOC(=O)c1ccc2ncc(C(=O)OCC)c(Nc3ccc(N4CCOCC4)cc3)c2c1	10µM*	u	u	6.5µM*	u	-32%
COC(=O)[C@@]1(Cc2ccc(OC)cc2)[C@H]2c3cc(C(=O)N4CCCC4)n(CCO)c3C[C@H]2CN1C(=O)c1ccccc1	0%	0%	10%	-5%	u	-1%
COc1ccc2c(c1)c1c(c(=O)n(-c3ccccc3C)c(=O)n1Cc1c(F)cccc1Cl)n2C	-8%	x	x	-26%	0%	10%
COc1ccc(CN2CN(S(=O)(=O)c3cccs3)c3nc4ccccc4nc32)cc1	u	11%	2%	u	-4%	9%
Cc1ccc(CSCc2ccc(C(=O)NC3CC3)o2)cc1	u	u	u	23µM*	-23%	-39%
C[C@@H]1CN(Cc2ccc3c(c2)CN(Cc2cccc4cccnc24)CCO3)C[C@H](C)O1	1%[9.04 µM]	x	x	u	x	x
